Screens (PubChem)
Most compounds without a hit are left out; they make up all but 10% or so of the library.
HEK cytotox = cytotoxic compounds in HEK 293 cells; hit rate 6.6% among 94,000; Potency, µM (doses to about 115 µM), for the others: top-dose activity change, negative = cytotoxicity, most hits filed as inhibitors; AID 1345083; HEK 293 viability, ATP luminescence (CellTiter-Glo), 48-72 h; note: nearly all actives have a fitted effect of over 60% in size
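ATP-coupled CellTiter-Glo luminescence served as viability read-out, recorded 10 min after reagent addition at room temperature. HEK 293 cells, 250 cells/well, had been incubated with pintool-transferred compound for 48 or 72 hr at 37 degree Celsius.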
hNpr1 antagonist = blocks ANP-stimulated signaling of human Npr1 receptor. HEK293 hNpr1 GloSensor cGMP, ANP-stimulated luminescence. Potency, µM (top dose mostly 46.3 µM), for inactives: top-dose activity change, negative = inhibition, hits mostly inhibitors. hit rate 1.6% among 76,000; calls by dose curve; note: nearly all actives have a fitted effect of over 60% in size
Target sequence (P16066 whole entry, looked up): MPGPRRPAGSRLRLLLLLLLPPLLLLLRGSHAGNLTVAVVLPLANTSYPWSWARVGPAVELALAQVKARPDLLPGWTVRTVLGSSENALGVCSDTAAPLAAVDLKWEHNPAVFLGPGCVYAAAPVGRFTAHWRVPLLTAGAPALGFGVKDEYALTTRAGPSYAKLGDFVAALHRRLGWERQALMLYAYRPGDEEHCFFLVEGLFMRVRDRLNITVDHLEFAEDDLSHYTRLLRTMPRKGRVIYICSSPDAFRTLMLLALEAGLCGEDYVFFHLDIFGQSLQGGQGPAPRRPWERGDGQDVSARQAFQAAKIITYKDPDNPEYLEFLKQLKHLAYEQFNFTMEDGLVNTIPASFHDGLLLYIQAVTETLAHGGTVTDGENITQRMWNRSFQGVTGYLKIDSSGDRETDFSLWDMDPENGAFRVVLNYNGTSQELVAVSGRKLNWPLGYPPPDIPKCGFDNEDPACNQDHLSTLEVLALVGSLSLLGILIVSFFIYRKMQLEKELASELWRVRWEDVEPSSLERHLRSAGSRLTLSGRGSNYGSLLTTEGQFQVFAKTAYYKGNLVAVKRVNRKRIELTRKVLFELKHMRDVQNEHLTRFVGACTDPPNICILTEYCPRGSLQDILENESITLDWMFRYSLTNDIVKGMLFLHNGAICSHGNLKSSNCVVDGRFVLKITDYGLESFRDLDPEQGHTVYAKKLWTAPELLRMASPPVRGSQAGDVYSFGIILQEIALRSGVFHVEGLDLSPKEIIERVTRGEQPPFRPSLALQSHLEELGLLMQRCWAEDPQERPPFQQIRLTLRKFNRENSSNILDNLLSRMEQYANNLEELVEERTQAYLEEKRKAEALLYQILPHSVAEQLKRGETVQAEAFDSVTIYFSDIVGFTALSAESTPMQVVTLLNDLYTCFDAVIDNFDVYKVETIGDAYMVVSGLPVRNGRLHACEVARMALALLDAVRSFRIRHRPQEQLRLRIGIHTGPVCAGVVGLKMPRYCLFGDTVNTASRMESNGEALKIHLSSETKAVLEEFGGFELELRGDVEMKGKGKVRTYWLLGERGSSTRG
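Compound pre-incubated 30 min at room temperature on GloSensor-loaded HEK293 cells stably carrying hNpr1 and the pGS-40F cGMP biosensor. Stimulation uses hNppA at 0.1 nM final; luminescence is taken at baseline and 20 min post-agonist.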
Luciferase inh = blocks purified firefly luciferase enzyme activity; P08659; purified P. pyralis luciferase, luminescence, biochemical; Potency, µM (doses to about 115 µM), hits mostly inhibitors; hit rate 2.5% among 76,000; note: nearly all actives have a fitted effect of over 65% in size
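FLuc 10nM, D-luciferin 10uM, ATP 10uM, Mg acetate 10mM, Tris acetate pH 7.5, Tween/BSA; cpd qHTS; enzyme added last; CCD luminescence.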
NIH3T3 tox = kills NIH 3T3 cells; Potency, µM (highest dose often 96.7 µM), for the others: at the highest dose activity change, negative = cytotoxicity, actives largely listed as inhibitors; NIH 3T3 viability, CellTiter-Glo ATP luminescence, 48-72 h; AID 1345082; hit rate 4.3% among 94,000; note: nearly all actives have a fitted effect of over 55% in size
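Cytotoxicity was measured by CellTiter-Glo ATP luminescence after 48 or 72 h compound exposure at 37 °C. Mouse NIH 3T3 fibroblasts were seeded at 400 cells/well and dosed by 23 nL pin transfer.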
GPT2 inhibitor = inhibitors of human GPT2 alanine aminotransferase; Q8TD30; Recombinant GPT2, coupled pyruvate oxidase/HRP Amplex Red fluorescence; Potency, µM (highest dose often 57.7 µM), inactives show top-dose activity change, negative = inhibition, usual class: inhibitors; hit rate 0.25% among 100,000; note: nearly all actives have a fitted effect of over 60% in size
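Fluorescence read-out: pyruvate from GPT2 turnover coupled to pyruvate oxidase, HRP and Amplex Red (0.2mM ThPP, 0.2U/mL PO and HRP, 50uM Amplex final). Substrates 250uM a-KG, 2mM L-alanine; enzyme 10ng/uL; 30 min RT.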
* marks the source's active call; other numbers are inactive results; i = inactive; u = inconclusive; x = no result given; ! = not confirmed by another sample; [ ] = remark or other dose. Unless noted, calls come from the whole dose curve; as a rule, active = well fitted curve in the direction sought with a large enough effect; inconclusive = small, poorly fitted or top-dose-only effect, or another doubt; inactive = no such curve, though single readings can be large; an effect the other way counts as inactive or inconclusive. % is set by controls: 0 for no effect and ±100 for the full control effect; potency is the fitted concentration of half-maximal effect.

SMILES	HEK cytotox	hNpr1 antagonist	Luciferase inh	NIH3T3 tox	GPT2 inhibitor
COc1ccc(-c2cc([C@H]3CN4CC[C@H]3C[C@@H]4CNC(=O)Nc3ccccc3)n(C)n2)cc1OC	u	-1.2%	i	u	-0.4%
COc1cc2c(cc1OCc1ccccc1)N(C(=O)Cc1ccc3c(c1)OCO3)CC21CCN(C)CC1	79.4µM*	6.5%	i	u	0.9%
COc1ncc(-c2cnc3[nH]cc(CC(=O)N4CCN(C)CC4)c3c2)cn1	i	-11.6%[70.6 µM]	i	u	i
COc1cc2c(cc1OCc1ccccc1)N(C(=O)c1cnn(C)c1)CC21CCN(C)CC1	u	-0.6%	i	u	1.0%
O=c1cccc2n1C[C@H]1C[C@@H]2CN(C[C@H]2CN3CC[C@H]2C[C@@H]3CNS(=O)(=O)c2cccs2)C1	u	-3.2%	i	u	0.9%
O=C(O)c1cn(Cc2cccc(C(F)(F)F)c2)nn1	-14.0%	0.4%	i	-20.5%	-0.6%
COc1ccc(C(=O)N2C[C@@H]3C[C@H](C2)c2c(-c4ccc(Cl)cc4)ccc(=O)n2C3)cc1	1.4%[172 µM]	-0.8%[70.6 µM]	i	i	i
NCC(CP(=O)(O)O)c1ccc(Cl)cc1 (configuration not stated)	x	x	x	x	i
COc1cc2c(cc1OCc1ccccc1)N([S+](=O)([O-])c1ccccc1C(F)(F)F)CC21CCN(C)CC1	20µM*	-15.0%	i	12.6µM*	-59.9%
COc1ccccc1-c1cc([C@H]2CN3CC[C@H]2C[C@@H]3CNS(=O)(=O)c2ccccc2)n(C)n1	u	0.7%	i	31.6µM*	0.2%
Cc1nc(-c2ccccc2)cc([C@H]2CN3CC[C@H]2C[C@@H]3CNC(=O)N2CCOCC2)n1	u	4.5%[70.6 µM]	i	89.1µM*	0.2%[88.5 µM]
COc1cc2c(cc1OC1CCCC1)NC(=O)C21CCN(Cc2nccs2)CC1	100µM*	-3.7%[70.6 µM]	i	u	i
O=C1NCCCCCCN(Cc2ccncc2)[C@@H]2CN(C(=O)COc3ccc(F)cc3)CC[C@@H]12	-4.7%	6.6%	i	35.5µM*	i
O=C(O)C(=O)c1cn(Cc2ccccc2)c2ccc(-c3ccc(OC(F)(F)F)cc3)cc12	x	x	x	x	-5.8%
C#C[C@H]1CN2CC[C@H]1C[C@@H]2CNC(=O)c1ccc(-c2ccccc2)cc1	89.1µM*	0.9%[70.6 µM]	i	112µM*	i
CSc1ccc(-c2ccc(=O)n3c2[C@@H]2C[C@@H](CN(C(=O)Nc4cccc(F)c4)C2)C3)cc1	u	-13.0%	i	u	u
O=C1CC2CCN(Cc3cncs3)CC2CCN1 (configuration not stated)	i	x	x	i	-1.2%[88.5 µM]
CN1CCN(C(=O)Cc2c[nH]c3ncc(-c4ccc(Cl)cc4)cc23)CC1	100µM*	-14.6%[70.6 µM]	22.4µM*	28.2µM*	i
CCC1NC(=O)C2C(Cl)C(Cl)CN2C(=O)C(C(C)O)NC(=O)CC(c2ccccc2)NC(=O)C(CO)NC1=O (configuration not stated)	x	x	x	x	0.4%[17.1 µM]
C#C[C@H]1CN2CC[C@H]1C[C@@H]2CNC(=O)Nc1ccc(Oc2ccccc2)cc1	39.8µM*	-0.7%[70.6 µM]	i	39.8µM*	4.2%[88.5 µM]
O=C(NC[C@H]1C[C@@H]2CCN1C[C@@H]2CN1CCC(Cc2ccccc2)CC1)c1ccccc1	25.1µM*	0.1%[70.6 µM]	i	25.1µM*	1.8%[88.5 µM]
COc1ccccc1-c1cc([C@H]2CN3CC[C@H]2C[C@@H]3COC(=O)Nc2ccccc2)nc(C)n1	u	-1.2%	i	u	1.1%
CN(C)[C@@H]1CN(C(=O)Cc2ccccc2)CCC1(O)c1ccccc1 (some centres not stated)	-1.7%	-2.1%	i	i	3.8%
CC(C)NC(=O)NC[C@H]1C[C@@H]2CCN1C[C@@H]2c1cc(-c2ccc3ccccc3c2)nn1C	22.4µM*	2.3%[70.6 µM]	i	28.2µM*	1.4%[88.5 µM]
COc1ccc2c(c1)[C@@]13CCCC[C@H]1[C@@H](C2)NCC3	x	x	x	x	i
SMILES	HEK cytotox	hNpr1 antagonist	Luciferase inh	NIH3T3 tox	GPT2 inhibitor
COc1ccc(NC(=O)NC[C@H]2C[C@@H]3CCN2C[C@@H]3c2cc(-c3ccccc3)nn2C)cc1	28.2µM*	-6.2%	i	u	3.9%
COc1cc2c(cc1Oc1ccccc1)NC(=O)C21CCN(c2ncccn2)CC1	u	-30.3%[70.6 µM]	i	79.4µM*	1.2%[88.5 µM]
CN1C(=O)[C@H]2CN(Cc3ccccc3)C[C@H]2C1=O	-2.1%	1.0%	i	4.9%	i
COc1ccccc1-c1cc([C@H]2CN3CC[C@H]2C[C@@H]3CNS(C)(=O)=O)n(C)n1	i	6.8%[70.6 µM]	i	-13.1%[174 µM]	-4.1%[88.5 µM]
COc1ccc2c(c[n+](C)c3c4cc5c(cc4ccc23)OCO5)c1OC	x	x	x	x	10µM*!
COc1ccc(S(=O)(=O)NC[C@H]2C[C@@H]3CCN2C[C@@H]3CN2CCCCC2)cc1	112µM*	2.7%[70.6 µM]	i	100µM*	-15.3%[88.5 µM]
Cc1nc(-c2ccc(C(F)(F)F)cc2)cc([C@H]2CN3CC[C@H]2C[C@@H]3CNC(=O)N2CCOCC2)n1	u	2.5%	i	u	-12.4%
CC(C)NC(=O)OC[C@H]1C[C@@H]2CCN1C[C@@H]2c1cc(C2CCCC2)nc(-c2ccncc2)n1	22.4µM*	-22.6%	i	28.2µM*	i
COc1ccc(-c2cc([C@H]3CN4CC[C@H]3C[C@@H]4COC(=O)Nc3ccccc3)n(C)n2)cc1	u	-6.5%	i	20µM*	i
COc1cc2c(cc1OCC1CC1)NC(=O)C21CCN(c2nc(C)cc(C)n2)CC1	u	5.1%[70.6 µM]	i	u	3.0%[88.5 µM]
C=CC[C@]1(O)CC[C@H]2[C@@H]3CCC4=CC(=O)CCC4=C3C=C[C@@]21C	x	x	x	x	i
COc1cc2c(cc1OC1CCCC1)NC(=O)C21CCN(c2cc(NC3CC3)ncn2)CC1	u	-13.1%	i	u	3.2%
CC[C@H]1CN2CC[C@H]1C[C@@H]2CN(Cc1ccc(SC)cc1)Cc1ccc(SC)cc1	7.08µM*	-14.2%[70.6 µM]	i	10µM*	-2.9%[88.5 µM]
COc1cc2c(cc1OC1CCCC1)NC(=O)C21CCN(c2ccnc(C)n2)CC1	u	-10.0%[70.6 µM]	i	79.4µM*	-0.5%[88.5 µM]
Cc1nc(-c2ccc(C(F)(F)F)cc2)cc([C@H]2CN3CC[C@H]2C[C@@H]3CNC(=O)C(C)(C)C)n1	39.8µM*	-0.4%	i	20µM*	i
NC(=O)CN1C(=O)CO[C@H]2CN(C3CCC3)C[C@H]21	-5.1%[230 µM]	1.9%[70.6 µM]	i	2.4%[230 µM]	0.0%[88.5 µM]
O=C(c1cnccn1)N1C[C@@H]2C[C@H](C1)c1ccc(-c3cccc(C(F)(F)F)c3)c(=O)n1C2	-12.3%	6.1%	i	-4.8%	-9.9%
COc1ccccc1-c1cc([C@H]2CN3CC[C@H]2C[C@@H]3COC(=O)NC(C)C)nc(C)n1	u	-3.7%[70.6 µM]	i	44.7µM*	2.0%[88.5 µM]
COc1cc2c(cc1OCC1CC1)NC(=O)C21CCN(c2cc(NC3CC3)ncn2)CC1	89.1µM*	-8.7%[70.6 µM]	i	25.1µM*	-3.1%[88.5 µM]
COc1ccc(CN(Cc2ccc(OC)cc2)C[C@H]2C[C@@H]3CCN2C[C@@H]3c2cc(C3CCCC3)nn2C)cc1	25.1µM*	1.5%	i	20µM*	0.2%
